Screening data: PubChem, several laboratories
A selection: hits, their analogues and other compounds. The true share with any hit is near 2.6%.
LGR2 antag: Drosophila LGR2 receptor signaling inhibition | HEK293 LGR2, CRE-luciferase, bursicon-stimulated, 4 h | inhibition, % at 9.99 µM | 380,000 tested, 0.35% active | AID 720647;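 active = drop in luminescence signal, shown as inhibition above about 50% in the replicate tests, limit read from the data, passing the limit was not always enough; inconclusive = probably only some replicates passing the limit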;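 also: agonist challenge used bursicon conditioned medium at about half maximal strength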
KKLEB cytotox: reduces viability of KKLEB cystic fibrosis airway cells | KKLEB CF airway cells viability, ATPlite luminescence, overnight; hits give low values; cells stimulated with P. aeruginosa culture filtrate | activity change (cytotoxicity), % at 5 µM | 360,000 tested, 0.36% active | AID 602141;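 active = corrected activity change at or below -50% at 5 µM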
TROY NFkB inh: blocks TROY-dependent signaling in reporter cells. AID 1347056. 360,000 tested, 0.98% active. Q293 LMP1-TROYcd NF-kB luciferase reporter, 4 h. inhibition, % at 10 µM;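 active = compounds whose plate-normalised and pattern-corrected inhibition of the luciferase reporter signal at the single screening dose is 50% or more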
TWEAK-Fn14 inh: TWEAK-Fn14 signaling inhibition. TWEAK-stimulated Fn14 reporter cells, luciferase luminescence, 8 h. inhibition, % at 10 µM. 360,000 tested, 2% active. AID 1159606; in the data active = inhibition above about 50%
CF NFkB block: blocks PAF-induced NF-kB reporter in cystic fibrosis cells | KKLEB NF-kB-GFP reporter, GFP fluorescence overnight | inhibition, % at 5 µM | 360,000 tested, 0.86% active | AID 588850;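 active = at least 50% inhibition at 5 µM, scaled per plate between neutral and stimulator controls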;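 also: PAF is a Pseudomonas aeruginosa culture filtrate used as stimulus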
EWS-Fli block: blocks EWS/Fli oncoprotein-driven transcription. inhibition, % at 12.6 µM. AID 651661. A673 NR0B1-luciferase reporter, viability-normalised. 350,000 tested, 0.67% active;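 active = mean inhibition of at least 50% after viability correction, with every replicate also passing that limit; inconclusive = mean reaches 50% but only one of two replicates passes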;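 also: firefly luciferase signal divided by Alamar Blue viability fluorescence both relative to DMSO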
CF NFkB conf: CF NF-kB inhibition confirmation, single concentration; shares compounds with CF NFkB block; KKLEB CF airway cells, PAF-induced NF-kB-GFP fluorescence, overnight; inhibition, % at 5 µM; 1,300 tested, 64% active; AID 602472; in the data active = inhibition above about 40%;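 also: stimulus PAF is a Pseudomonas aeruginosa filtrate and not platelet activating factor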
Large screens that a line does not name were inactive (follow-up assays come after a bar, where shown).

O=C(c1ccccc1)C(CCC(CN1CCOCC1)C(=O)c1ccccc1)CN1CCOCC1 (stereo unspecified)	TROY NFkB inh 51, TWEAK-Fn14 inh 85, CF NFkB block 84 (no result: LGR2 antag, EWS-Fli block) | CF NFkB conf inactive
C/[N+]([O-])=C\c1coc2ccccc2c1=O	none (no result: LGR2 antag, EWS-Fli block)
CCOc1ccc(CN(C)CC(=O)Nc2cc(OC)c([N+](=O)[O-])cc2C)cc1	none
O=[N+]([O-])c1cccc(/C=N/Nc2cc(N3CCOCC3)ncn2)c1	CF NFkB block 53 | CF NFkB conf 72
CCCCNC1=CC(=O)C(NCCCC)=CC1=O	none
C[C@H](CO)N1C[C@H](C)[C@H](CN(C)S(=O)(=O)c2ccccc2)Oc2c(NC(=O)Nc3ccc(F)cc3)cccc2C1=O	none (no result: KKLEB cytotox, TROY NFkB inh, TWEAK-Fn14 inh, CF NFkB block)
C=CCN(Cc1ccccc1)C(=O)[C@@H]1N(C(C)(C)C)C(=O)[C@H]2[C@H](C(=O)O)[C@@H]3C=C[C@]12O3	none (no result: LGR2 antag, KKLEB cytotox, TROY NFkB inh, TWEAK-Fn14 inh, CF NFkB block)
N/C(=N\OC(=O)c1cc(Br)ccc1Cl)c1ccccn1	none
CO[C@@H]1CN(C)C(=O)c2cc(NS(C)(=O)=O)ccc2OC[C@H](C)N(C(=O)C2CCC2)C[C@H]1C	none (no result: KKLEB cytotox, TROY NFkB inh, TWEAK-Fn14 inh, CF NFkB block)
CC(=O)Nc1ccc(S(=O)(=O)N2c3ccccc3C(C)=CC2(C)C)cc1	CF NFkB block 54 | CF NFkB conf 65
CCN(CC)C(=O)CSc1nnc(-c2ccc(F)cc2)n1N	none (no result: EWS-Fli block)
COc1ccc(-c2nc(NC(=O)c3ccc(OCC(=O)Nc4ccc(F)cc4)c(OC)c3)sc2C)cc1	CF NFkB block 54 (no result: EWS-Fli block) | CF NFkB conf 72
COc1ccc(-c2cn[nH]c2-c2ccc(OC)cc2O)cc1	TWEAK-Fn14 inh 78, CF NFkB block 72 | CF NFkB conf 80
COc1ccc(-c2cn[nH]c2C)cc1	CF NFkB block 53 | CF NFkB conf inactive
Cc1cccn2c(=O)c3cc(S(=O)(=O)c4ccc(F)cc4)c(=N)n(Cc4ccco4)c3nc12	LGR2 antag 53, TWEAK-Fn14 inh 56, CF NFkB block 76 | CF NFkB conf inactive
COc1ccc2c(C)nc(Nc3nc(-c4ccccc4)cc(=O)[nH]3)nc2c1	LGR2 antag inconclusive, TROY NFkB inh 58, TWEAK-Fn14 inh 63, CF NFkB block 64 | CF NFkB conf inactive
O=C(Nc1cccc(F)c1)N1CC(=O)N2[C@H](C1)[C@@H](c1ccc(-c3ccccc3F)cc1)[C@@H]2CO	none (no result: KKLEB cytotox, TROY NFkB inh, TWEAK-Fn14 inh, CF NFkB block, EWS-Fli block)
CC[C@H](CO)Nc1nc(Nc2cccc(Cl)c2)c2ncn(C(C)C)c2n1	LGR2 antag 58, TROY NFkB inh 61, TWEAK-Fn14 inh 71, CF NFkB block 68 | CF NFkB conf 92
COc1ccc(NC(=O)NNC(=O)COc2ccc3cc(Br)ccc3c2)c(OC)c1	CF NFkB block 52 (no result: EWS-Fli block) | CF NFkB conf inactive
COc1nc(-c2ccc(C)cc2)ccc1-c1noc(-c2cccnc2)n1	CF NFkB block 53 (no result: LGR2 antag, EWS-Fli block) | CF NFkB conf inactive
O=[N+]([O-])c1ccc(NC(=S)N/C(=N/CS(=O)(=O)c2ccccc2)c2ccccc2)cc1	none (no result: LGR2 antag, EWS-Fli block)
Cn1nnnc1Sc1ncnc2scc(-c3ccc(C#N)cc3)c12	LGR2 antag 88, TWEAK-Fn14 inh 83, CF NFkB block 77 | CF NFkB conf inactive
CC(CN1CCOCC1)OC(=O)C(c1ccccc1)c1ccccc1 (stereo unspecified)	none (no result: LGR2 antag, EWS-Fli block)
CCOc1ccc(OCC(O)CNC2CCN(Cc3ccccc3)CC2)cc1 (stereo unspecified)	none
CC1CCCCN1c1ncnc(N)c1[N+](=O)[O-] (stereo unspecified)	TWEAK-Fn14 inh 61, CF NFkB block 74 | CF NFkB conf 64
CCC(COC)Oc1cc(NCc2ccccc2)c2ncn(C(C)C)c2c1 (stereo unspecified)	LGR2 antag 104, CF NFkB block 66 | CF NFkB conf inactive
C[C@H](CO)N1C[C@H](C)[C@@H](CN(C)C(=O)Nc2cccc3ccccc23)Oc2ccc(NC(=O)NC3CCCCC3)cc2CC1=O	none (no result: KKLEB cytotox, TROY NFkB inh, TWEAK-Fn14 inh, CF NFkB block)
C[C@@H]1CN([C@H](C)CO)C(=O)c2cc(Br)cnc2O[C@@H]1CN(C)C(=O)C1CCC1	none (no result: KKLEB cytotox, TROY NFkB inh, TWEAK-Fn14 inh, CF NFkB block)
COC(=O)c1c(C)[nH]c(C(=O)/C=C/c2ccccc2)c1C	none (no result: EWS-Fli block)
C[C@H]1CN([C@@H](C)CO)C(=O)c2cccc(NC(=O)Nc3ccc(C(F)(F)F)cc3)c2O[C@H]1CN(C)S(=O)(=O)c1cn(C)cn1	none (no result: KKLEB cytotox, TROY NFkB inh, TWEAK-Fn14 inh, CF NFkB block)
COC(=O)c1sccc1NC(=O)c1cc(-c2cc(C)ccc2C)nc2ccccc12	none
O=c1c2ccccc2nnn1CSc1ncnc2ccccc12	CF NFkB block 66 (no result: EWS-Fli block) | CF NFkB conf 41
CCS(=O)(=O)Nc1ccc2c(c1)C(=O)N(C)[C@@H]1CC[C@H](CC(=O)NC3CCCCC3)O[C@H]1CO2	none (no result: KKLEB cytotox, TROY NFkB inh, TWEAK-Fn14 inh, CF NFkB block)
CNc1ccc2ncc(-c3ccc(OC)c(OC)c3)n2n1	TROY NFkB inh 57, TWEAK-Fn14 inh 83, CF NFkB block 76 | CF NFkB conf 104
O=C(Nc1cccc(Cl)c1)Nc1csc([N+](=O)[O-])c1	TWEAK-Fn14 inh 72, CF NFkB block 54 | CF NFkB conf 63
COc1ccccc1Cc1c(-c2ccc(F)cc2)nc2c(C)cc(Br)cn12	CF NFkB block 60 | CF NFkB conf inactive
CCC(CO)Oc1cc(NCc2ccc(C(C)(C)C)cc2)c2ncn(C(C)C)c2c1 (stereo unspecified)	CF NFkB block 51 | CF NFkB conf inactive
COc1ccc2ccc(O)c(CN3CCN(S(=O)(=O)c4cccc(C(F)(F)F)c4)CC3)c2c1	CF NFkB block 70 | CF NFkB conf inactive
CCCCc1ccc(NC(=S)Nc2ccc(Nc3ccc(OC)cc3)cc2)cc1	CF NFkB block 52 (no result: EWS-Fli block) | CF NFkB conf inactive
C[C@H](CO)N1C[C@H](C)[C@@H](CN(C)CC2CCOCC2)Oc2ncc(-c3cncnc3)cc2C1=O	none (no result: KKLEB cytotox, TROY NFkB inh, TWEAK-Fn14 inh, CF NFkB block)
Nc1nc(=S)c2[nH]c(=S)[nH]c2[nH]1	none
Cc1cc(-c2ccc(C(C)C)c(S(=O)(=O)N3CCN(c4ccccn4)CC3)c2)on1	none (no result: EWS-Fli block)
COc1ccccc1Cc1c(-c2ccco2)nc2c(C)cc(Br)cn12	TWEAK-Fn14 inh 69, CF NFkB block 66 (no result: LGR2 antag, EWS-Fli block) | CF NFkB conf inactive
COc1ccc2c(c1OC)C(=O)N1c3ccccc3C(=O)N(c3ccccc3)C21 (stereo unspecified)	CF NFkB block 68 (no result: LGR2 antag, EWS-Fli block) | CF NFkB conf 97
C[C@H](CO)N1C[C@H](C)[C@@H](CN(C)S(=O)(=O)c2cccs2)OCc2ccccc2-c2c(n(C)c3ccccc23)C1=O	none (no result: KKLEB cytotox, TROY NFkB inh, TWEAK-Fn14 inh, CF NFkB block)
C[C@H]1CN([C@@H](C)CO)C(=O)c2cc(C#Cc3ccccc3F)cnc2O[C@H]1CN(C)S(C)(=O)=O	none (no result: KKLEB cytotox, TROY NFkB inh, TWEAK-Fn14 inh, CF NFkB block)
Cc1ccc(Cc2c(-c3ccc(F)cc3)nc3c(C)cc(Br)cn23)cc1	CF NFkB block 59 (no result: LGR2 antag, EWS-Fli block) | CF NFkB conf inactive
CSC1=C(C#N)C(c2ccccc2Cl)C2=C(N1)c1ccccc1C2=O (stereo unspecified)	none (no result: LGR2 antag, EWS-Fli block)
